GALR2 ag = agonists of human galanin receptor 2 (GALR2); AID 803; activation, % (test concentration not listed); GALR2-expressing cells, agonist activation read-out; O43603; actives 0.48% (n = 140,000); in the data active = activation above about 5%, passing the limit was not always enough;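 note: 0% = vehicle buffer wells and 100% = reference agonist at full effect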
S1P2 ag = S1P2 (human) receptor agonism | O95136 | S1P2-expressing cell line, agonist reporter read-out | activation, % at 4.5 µM | actives 0.46% (n = 97,000); in the data active = activation above about 16%;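 note: 0% = vehicle low control and 100% = maximal reference agonist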
Target sequence (O95136 whole entry, looked up): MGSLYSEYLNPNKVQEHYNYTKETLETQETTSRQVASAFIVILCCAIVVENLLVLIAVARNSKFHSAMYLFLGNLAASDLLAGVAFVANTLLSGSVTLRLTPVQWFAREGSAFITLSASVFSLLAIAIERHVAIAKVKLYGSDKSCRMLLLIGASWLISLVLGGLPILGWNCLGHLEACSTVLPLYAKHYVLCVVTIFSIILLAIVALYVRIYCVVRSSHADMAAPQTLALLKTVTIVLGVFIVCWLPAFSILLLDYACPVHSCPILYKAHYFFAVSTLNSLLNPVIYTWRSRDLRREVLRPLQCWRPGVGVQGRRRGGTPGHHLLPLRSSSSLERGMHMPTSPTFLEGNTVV
GALR2 blocker = blocks the human galanin receptor 2. inhibition, % at 4 µM. GALR2-expressing cells, antagonist mode. actives 0.39% (n = 140,000). O43603; in the data active = inhibition above about 27%;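 note: cells stimulated with galanin 1-16 at roughly its EC80; 0% = agonist challenge control and 100% = basal control without agonist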
PostGolgi yeast = growth inhibition of a yeast mutant, post-Golgi transport screen; inhibition, % at 10 µM; post-Golgi transport phenotypic cell assay; actives 0.9% (n = 98,000);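 note: yeast cells grown in 1536-well plates; yeast grown about 18 h at 30C before absorbance read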
PostGolgi ctrl = yeast control strain growth, post-Golgi counter-screen; efflux-deficient yeast background strain, growth absorbance A615, 16 h; inhibition, % at 10 µM; actives 5% (n = 98,000); AID 738
S1P2 antag = antagonists of human S1P2 receptor. cell-based S1P2 antagonist assay, inhibition at 5 uM. actives 0.21% (n = 97,000). AID 736. inhibition, % at 5 µM; in the data active = inhibition above about 45%;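 note: CRE beta-lactamase reporter cells expressing human S1P2 stimulated with S1P; 0% = agonist at EC80 alone and 100% = agonist plus reference antagonist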
The depositor's hits bear a star; . = no result shown. Shown is part of a subset that was picked to be rich in hits. Cut-off read from the data, not from the text of the source, unless noted: active = inhibition above about 30%; inactive = the rest.

SMILES	GALR2 ag	S1P2 ag	GALR2 blocker	PostGolgi yeast	PostGolgi ctrl	S1P2 antag
COC(=O)c1ccc(COC(=O)CCC(=O)c2cccs2)cc1	-1	.	3	.	.	.
Cc1cc(NC(=O)NC(=O)c2cccc(OC(F)(F)C(F)F)c2)n[nH]1	-1	-2	-3	-11	33*	-14
O=C(Nc1ccc(N2CCN(C(=O)c3ccc(Cl)cc3)CC2)cc1)c1ccc(Br)o1	-1	-5	5	21	54*	5
COC(=O)NC1CCC(CC2CCC(NC(=O)OC)CC2)CC1 (configuration not stated)	-2	-4	18	14	49*	-8
O=C1c2cccc3c(Cl)ccc(c23)C(=O)N1O	-2	-8	8	4	34*	26
NC(=O)c1cc(Cc2ccccc2)sc1NC(=O)c1ccco1	-1	.	14	9	45*	.
COc1ccc(S(=O)(=O)N(C(C)=O)c2ccc(OC(C)=O)c3ccccc23)cc1[N+](=O)[O-]	-1	.	1	.	.	.
Cc1nc2c(C(=O)NCc3ccc4c(c3)OCO4)cnn2c(C)c1Cc1ccc(F)cc1Cl	-1	1	3	-2	42*	5
O=c1c2ccccc2nc(SCc2nnc(-c3ccccc3)o2)n1-c1ccc(F)cc1F	-1	-2	-6	0	31*	-9
O=[N+]([O-])c1cccnc1N1CCC(c2cc(-c3ccc(Cl)cc3Cl)n[nH]2)CC1	1	-4	-16	2	59*	-16
COc1ccccc1-c1cc(C(F)(F)F)nc(NCc2ccco2)n1	-3	1	0	-3	31*	1
O=S(=O)(c1ccc(Br)s1)N1CCN(c2ccccn2)CC1	0	1	-3	2	51*	-7
COc1cc(/C=N/n2nnnc2Nc2ccccc2)cc(OC)c1OC	-1	.	-3	.	.	.
CCCCCCc1cc2cc(C(=O)NC)c(=N)oc2cc1O	4	4	-13	9	9	4
O=C(C1CCN(S(=O)(=O)c2ccc3c(c2)OCCO3)CC1)N1CCc2ccccc21	-1	.	6	-10	33*	.
Clc1cccc(Cl)c1CON/C=N/c1ncnc2sccc12	-1	-2	4	-8	12	26
O=C(O)c1sc2cc(C(F)(F)F)cnc2c1-c1ccccc1	-3	-14	2	-7	-12	4
COc1ccc(CNC(=O)c2cc(C3CC3)on2)cc1	.	.	.	-6	33*	.
Cc1cc(Cl)cc(Cl)c1CNc1c([N+](=O)[O-])c(=O)oc2ccccc12	-2	.	-5	.	.	.
CC1Cc2ccccc2N1C(=O)CSc1nnnn1C1CCCC1 (configuration not stated)	-2	-11	-2	3	-5	8
CCC1(C)Cc2ccccc2-c2nc(NCCO)n(-c3ccc(C)cc3)c(=O)c21 (configuration not stated)	-3	-4	-1	1	35*	2
CC(=O)c1c(C)[nH]c(C(=O)COc2ccc(C#N)cc2)c1C	-1	-7	8	3	32*	8
O=C(Nc1ccc(S(=O)(=O)N2CCCC2)cc1)c1ccc(CN2CCc3ccccc3C2)cc1	-1	.	7	.	.	.
CN(C)C(=O)COC(=O)c1ccccc1Nc1ccc(SC(F)F)cc1	-1	.	2	.	.	.
Cc1noc(C)c1C(=O)OCC(=O)Nc1cc(Cl)ccc1Oc1ccccc1	-1	-3	8	1	38*	-19
SMILES	GALR2 ag	S1P2 ag	GALR2 blocker	PostGolgi yeast	PostGolgi ctrl	S1P2 antag
COC(=O)C(C(=O)OC)C(C[N+](=O)[O-])c1ccc(OC)c(OC)c1 (configuration not stated)	-1	-9	8	-4	33*	12
Cc1cc(Cl)ccc1OC(C)C(=O)N1CCCN(C(=O)C(C)Oc2ccc(Cl)cc2C)CC1 (configuration not stated)	0	-3	-17	9	44*	5
c1ccc2c(-c3c[nH]c4ccccc34)c3ccccc3nc2c1	1	-1	17	1	50*	7
CN1CCN(c2nc3c(c(=O)n(C)c(=O)n3C)n2Cc2cccc3ccccc23)CC1	0	-5	-8	7	3	0
CCCOc1ccc(C(=O)NCC(c2ccco2)N(C)C)cc1 (configuration not stated)	-2	.	1	.	.	.
N#Cc1sc2nc(-c3cccs3)cc(-c3ccc(Cl)cc3)c2c1N	-2	-8	-14	9	1	-5
CCCCn1cnc2c([nH]c3ccccc32)c1=O	0	-4	1	-3	0	9
Cc1ccc(S(=O)(=O)c2cc3c(=O)n4ccccc4nc3n(CC3CCCO3)c2=N)cc1 (configuration not stated)	-3	-1	7	.	.	-38
COc1cc2c(C(=O)N3CCN(c4ccccc4C)CC3)c(C)oc2cc1Br	0	-3	-18	-3	57*	12
O=C(N/N=C\c1cn(-c2ccccc2)nc1-c1ccccc1)c1ccc2c(c1)OCO2	-2	-5	12	-6	34*	-2
CCOCC(O)CS(=O)(=O)c1ccccn1 (configuration not stated)	0	-4	-1	7	35*	7
Cc1nc(NCc2ccco2)c2c3c(sc2n1)CCC3	-2	-2	-1	-1	0	-3
CCOC(=O)C1CCCN(CC(=O)Nc2c(C(=O)OC)[nH]c3ccc(Br)cc23)C1 (configuration not stated)	-3	-8	6	1	56*	9
O=C(CSc1ncnc2c1nnn2Cc1ccccc1F)N1CCN(c2ccccc2)CC1	-1	-3	4	4	14	22
O=c1c2[nH]c3ccc(Br)cc3c2ncn1CCCn1ccnc1	-1	2	-7	33*	23	-5
Cc1cccn2c(=O)c(/C=C(\C#N)C(=O)NC3CCS(=O)(=O)C3)c(N3CCC(C(N)=O)CC3)nc12 (configuration not stated)	6.3*	.	-4	.	.	.
O=C1c2ccccc2C(=O)N1OCc1cccc(Cl)c1	-2	-7	-8	28	2	2
O=C(NC1CCN(C(=O)N2c3ccccc3Sc3ccccc32)CC1)c1ccccc1Cl	-1	-6	5	9	43*	-12
COc1cc2[nH]c(=O)n(CCCCCC(=O)NCCc3c[nH]c4ccccc34)c(=O)c2cc1OC	-1	-3	-7	-1	-2	-4
N#CC(c1nc2ccccc2nc1N1CCCC1)S(=O)(=O)c1ccccc1 (configuration not stated)	-2	-3	3	-1	31*	12
FC(F)(F)c1cccc(NC(=S)Nc2ccc(Cl)cc2Cl)c1	-1	-1	1	38*	53*	1
C=CCn1c(SCC(O)Cn2c3ccccc3c3ccccc32)nnc1-c1ccco1 (configuration not stated)	1	0	-9	-8	46*	3
COc1ccccc1N1CCN(CC(O)c2ccc3cc[nH]c3c2)CC1 (configuration not stated)	-2	-5	1	39*	7	8
COC(=O)c1cc(NC(=O)C2COc3ccccc3O2)ccc1Cl (configuration not stated)	-3	-5	-4	-3	30*	-22
S=c1[nH]nc(-c2ccccn2)n1/N=C/c1ccc(Br)s1	3	.	-8	.	.	.
Nc1nnnn1/N=C/C(Br)=C/c1ccccc1	-1	-8	30*	7	19	47*
CC(=O)Nc1ccc(S(=O)(=O)Nc2nc3ccccc3s2)cc1	1	-2	-12	1	7	-16
Cc1ccc2c(CC(=O)N3CCN(S(=O)(=O)c4ccc5c(c4)OCCO5)CC3)coc2c1	0	1	-20	9	24	-24

Compound activity as filed in PubChem.
